Test results: ChEMBL document CHEMBL1157539, “Thousands of chemical starting points for antimalarial lead identification” (Nature, 2010)

These compounds were tested on HepG2 (assay: GSK_TCMDC: Percent inhibition of human HepG2 cell line. Test compounds present at 10uM.).
Assay type: functional

**Q.** How did the Inhibition turn out when `CCN(CC)CCCNc1cc[n+]([O-])c2cc3ccccc3cc12` was run?
**A.** Its Inhibition is 13%.

**Q.** How did the Inhibition turn out when `Cl.NC1=NC2(CCCC2)N(c2ccc(Cl)cc2)C(N)=N1` was run?
**A.** Its Inhibition is 0%.

**Q.** With `COc1ccc2nccc(CCN3CC(O)C(CNCc4ccc5c(n4)NC(=O)CS5)C3)c2n1.Cl` (centres undefined) as the compound, how does the Inhibition read?
**A.** Its Inhibition is 4%.

**Q.** Which Inhibition does the source give for `CC(C)NCc1cccc(-c2ccc(NC(=O)c3ccc(F)cc3)cc2)c1.O=C(O)C(F)(F)F` here?
**A.** The Inhibition was 7%.

**Q.** Which Inhibition does the source give for `CCOc1cccc(C(=O)Nc2nonc2-c2ccc(OC)c(OC)c2)c1` here?
**A.** Its Inhibition is 11%.

**Q.** With `CC(=O)O.CCc1cc2c(cc1CC)CC(NC[C@@H](O)c1ccc(O)c3[nH]c(=O)ccc13)C2` as the compound, how does the Inhibition read?
**A.** Its Inhibition is 0%.

**Q.** `CC(C)N(CC(=O)c1ccc(O)c(C(=O)O)c1)Cc1ccccc1.Cl` was tested. Which Inhibition did it give?
**A.** The Inhibition was 0%.

**Q.** Which Inhibition does the source give for `Nc1nccc(-c2ccc3c(-c4cccc(F)c4)cnc(N)c3c2)n1` here?
**A.** The Inhibition was 41%.

**Q.** With `Cc1ccc(Nc2ccnc(Nc3ccc4c(c3)CS(=O)(=O)C4)n2)cc1O.Cl` as the compound, how does the Inhibition read?
**A.** Its Inhibition is 82%.

**Q.** `O=C(C1CCN(C(c2ccccc2)c2ccc(Cl)c(Cl)c2)CC1)N1CC=CC1` (centres undefined) was tested. Which Inhibition did it give?
**A.** The Inhibition was 1%.

**Q.** With `CN(C)Cc1cc(Nc2ccnc3cc(Cl)ccc23)ccc1O.Cl` as the compound, how does the Inhibition read?
**A.** Its Inhibition is 36%.

**Q.** With `Cc1ccc(C)c(CN2CCC(CNC(=O)c3cc4ccc5cccnc5c4[nH]3)CC2)c1` as the compound, how does the Inhibition read?
**A.** The Inhibition was 25%.

**Q.** With `NC1=NC(c2ccccc2)(c2ccccc2)C(=O)N1CC1CCC1.O=CO` as the compound, how does the Inhibition read?
**A.** Its Inhibition is 17%.

**Q.** With `Cc1cccc2nc(-c3ccc(-c4cccc(CNCCNC(=O)c5ccnn5C)c4)cc3)[nH]c12.O=C(O)C(F)(F)F` as the compound, how does the Inhibition read?
**A.** The Inhibition was 17%.

**Q.** How did the Inhibition turn out when `CCCN(c1ccc(C(F)(F)F)cc1[N+](=O)[O-])S(=O)(=O)C(c1ccccc1)c1ccc(C(F)(F)F)cc1[N+](=O)[O-]` (centres undefined) was run?
**A.** The Inhibition was 0%.

**Q.** `COc1ccc2[nH]ccc(=NN=Cc3cccnc3)c2c1` was tested. Which Inhibition did it give?
**A.** The Inhibition was 0%.

**Q.** How did the Inhibition turn out when `O=c1cc(NCCCNCc2ccc(C(F)(F)F)cc2F)[nH]c2ccccc12` was run?
**A.** Its Inhibition is 1%.

**Q.** `Cc1cccc2nc(-c3cccc(-c4cccc(CNCCN5CCNCC5)c4)c3)[nH]c12.O=C(O)C(F)(F)F` was tested. Which Inhibition did it give?
**A.** Its Inhibition is 11%.

**Q.** `COc1cccc(-c2csc(C(=O)NCC3CCN(Cc4ccc(C(C)(C)C)cc4)C3)c2)c1.O=C(O)C(F)(F)F` (centres undefined) was tested. Which Inhibition did it give?
**A.** Its Inhibition is 30%.

**Q.** With `COc1ccc2[nH]c(/C=C/c3cccc4ccc(C)nc34)nc2c1` as the compound, how does the Inhibition read?
**A.** The Inhibition was 25%.

**Q.** With `O=C(/C=C/c1ccc(Cl)c(Cl)c1)NC1CCC(CN2CCC(Cc3c[nH]c4ccccc34)CC2)CC1` (centres undefined) as the compound, how does the Inhibition read?
**A.** Its Inhibition is 25%.

**Q.** For `CC(C)(C)OC(=O)/C=C(\C(=O)OCc1ccc([N+](=O)[O-])cc1)c1csc(NC(c2ccccc2)(c2ccccc2)c2ccccc2)n1`, which Inhibition is on record?
**A.** The Inhibition was 2%.

**Q.** Which Inhibition does the source give for `CC(C)(CC1CCCCC1)NC(=O)[C@H](CC1CCCCC1)Nc1ccc(C#N)c2ccccc12.O=C(O)C(F)(F)F` here?
**A.** Its Inhibition is 14%.

**Q.** How did the Inhibition turn out when `CN(C)C(=O)CC(=O)NCc1cccc(Cl)c1` was run?
**A.** Its Inhibition is 4%.

**Q.** Which Inhibition does the source give for `Clc1cccc(CNc2nc(NCCc3c[nH]cn3)nc(NC3CCCCC3)n2)c1` here?
**A.** Its Inhibition is 17%.

**Q.** For `O=S(=O)(c1ccccc1)C1CC1`, which Inhibition is on record?
**A.** The Inhibition was 0%.

**Q.** With `Cl.O=c1n(CC2CCCCC2)c2cc(Cl)cc(OCCNc3ccncc3)c2n1CC1CCCCC1` as the compound, how does the Inhibition read?
**A.** Its Inhibition is 2%.

**Q.** Which Inhibition does the source give for `COc1cc2nc(Nc3ccc4c(ccn4Cc4ccccc4)c3)nc(Nc3ccc4c(ccn4Cc4ccccc4)c3)c2cc1OC` here?
**A.** Its Inhibition is 0%.

**Q.** How did the Inhibition turn out when `CCN(CC)CCOc1cc2c(cc1Br)-c1cc(Br)c(OCCN(CC)CC)cc1C2=NO.Cl` was run?
**A.** The Inhibition was 99%.

**Q.** Which Inhibition does the source give for `O=C(Cc1c[nH]cn1)Nc1ccc(-c2cccc(-c3nc4cc(C(F)(F)F)ccc4[nH]3)c2)cc1` here?
**A.** The Inhibition was 20%.

**Q.** Which Inhibition does the source give for `Cc1nnsc1C(=O)Nc1cccc(-c2ccc(-c3nc4ccccc4[nH]3)cc2)c1` here?
**A.** Its Inhibition is 48%.

**Q.** With `CN1CCN(c2ccnc3cc4c(cc23)N(C(=O)Nc2ccc3c(c2)CCCC3=O)CC4)CC1.Cl` as the compound, how does the Inhibition read?
**A.** The Inhibition was 5%.

**Q.** How did the Inhibition turn out when `COc1ccc2nccc([C@@H](O)CN3CCC(NCc4cc5cccc(OCc6ccccc6)c5[nH]4)CC3)c2c1` was run?
**A.** Its Inhibition is 13%.

**Q.** `CCS(=O)(=O)Nc1ccc2c(c1)/C(=C(/Nc1ccc(CN3CCCCC3)cc1)c1ccccc1)C(=O)N2` [HESPERADIN] was tested. Which Inhibition did it give?
**A.** The Inhibition was 53%.

**Q.** For `CC(=O)c1ccc(NC(=O)C2c3ccccc3C(=O)N(CC(C)C)C2c2cccs2)cc1` (centres undefined), which Inhibition is on record?
**A.** The Inhibition was 13%.

**Q.** With `CC(C)(C)NCCN(Cc1ccc(-c2ccc(C(F)(F)F)cc2)cc1)C(=O)Cn1c(CCc2cccc(F)c2F)nc(=O)c2c1CCC2.O=C(O)C(O)C(O)C(=O)O` as the compound, how does the Inhibition read?
**A.** Its Inhibition is 6%.

**Q.** `COc1cccc(CNc2noc(-c3c(-c4ccccc4)noc3C)n2)c1OC` was tested. Which Inhibition did it give?
**A.** Its Inhibition is 0%.

**Q.** For `O=C(NCCCCCN1CCC(c2c[nH]c3ccccc23)CC1)Nc1cccc(Cl)c1`, which Inhibition is on record?
**A.** The Inhibition was 36%.

**Q.** With `CN1CCC(NCc2ccc(-c3cccc(S(=O)(=O)NCCc4ccccn4)c3)cc2)CC1.O=C(O)C(F)(F)F` as the compound, how does the Inhibition read?
**A.** The Inhibition was 42%.
